# Values without a mark were called inactive. Results filed as inconclusive are left out. Where a call stands in place of a potency, no number is given. Active and inactive are the calls of the source. Unless noted, calls come from the whole dose curve.
# What was measured:
# [1] = qHTS assay to identify small molecule agonists of the sonic hedgehog signaling (Shh) pathway (AID 1259368);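 note: NIH/3T3-derived 3T3Gli1-Luc cells carrying a stable Gli1-driven firefly luciferase reporter; series mostly up to about 92 µM; nearly all actives have a fitted effect of over 15% in size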
# In short: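 3T3Gli1-Luc (NIH/3T3 clone, stable Gli1-Luc); 4 hr pre-incubation, then cpd in DMSO 24 hr, 37 C/5% CO2; luciferase reagent 30 min RT; luminescence.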
# [2] = qHTS assay to identify small molecule antagonists of the sonic hedgehog signaling (Shh) pathway (AID 1259369); note: nearly all actives have a fitted effect of over 45% in size; note: potency is the fitted concentration of half-maximal effect
# In short: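 3T3Gli1-Luc, conditioned-medium-stimulated, 24hr cpd, 37C/5% CO2; Gli1-driven firefly Luc luminescence after 30min RT with luciferase reagent. Cells plated 4hr before cpd.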
# [3] = qHTS assay to identify small molecule agonists of the androgen receptor (AR) signaling pathway in the presence of an antagonist - cell viability counter screen (AID 1259379; active = well fitted curve in the direction sought with a large enough effect in the repeat runs; an effect the other way counts as inactive or inconclusive;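 note: MDA-kb2 human breast cancer cells carrying an MMTV luciferase reporter; series mostly up to about 92 µM; nearly all actives have a fitted effect of over 25% in size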)
# In short: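 Cells: MDA-kb2 (MMTV-luc, AR and GR elements), 3,000/well, 5 hr settle. Added: nilutamide 3.0uM final, then compounds (15 conc.). Incubation: 16 hr, 37C, no CO2. Read-out: CellTiter-Fluor, 1 hr, fluorescence.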
# [4] = qHTS assay to identify small molecule agonists of the estrogen receptor beta (ER-beta) signaling pathway - cell viability counter screen (AID 1259380; active = well fitted curve in the direction sought with a large enough effect in the repeat runs; an effect the other way counts as inactive or inconclusive; note: nearly all actives have a fitted effect of over 30% in size; note: potency is the fitted concentration of half-maximal effect)
# In short: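 HEK293T ER-beta-UAS-bla; 2% CS-FBS; 6 hr pre-plate, 16 hr cpd at 37C/5% CO2; LiveBLAzer read first, then CellTiter-Glo 30 min RT, luminescence.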
# [5] = qHTS assay to identify small molecule antagonists of the estrogen receptor beta (ER-beta) signaling pathway - cell viability counter screen (AID 1259382; active = well fitted curve in the direction sought with a large enough effect in the repeat runs; an effect the other way counts as inactive or inconclusive;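 note: HEK293T cells carrying ER-beta-UAS-bla reporter stimulated with estradiol; series mostly up to about 92 µM; nearly all actives have a fitted effect of over 55% in size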)
# In short: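 Cells: ER-beta-UAS-bla HEK293T, 2,000/well, 2% CS-FBS, 6 hr settle. Cpd + E2 (1nM final), 16 hr, 37C/5% CO2. Bla FRET substrate 2 hr RT, then CellTiter-Glo 30 min RT, luminescence.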
# [6] = molecular target: Estrogen receptor (Homo sapiens) (UniProt P03372); assay: qHTS assay to identify small molecule agonists of the estrogen receptor alpha (ER-alpha) signaling pathway in the presence of an antagonist (AID 1259383); note: top concentration of the series differs between compounds; nearly all actives have a fitted effect of over 15% in size
# Chain of Estrogen receptor (Homo sapiens) (P03372 whole entry, looked up): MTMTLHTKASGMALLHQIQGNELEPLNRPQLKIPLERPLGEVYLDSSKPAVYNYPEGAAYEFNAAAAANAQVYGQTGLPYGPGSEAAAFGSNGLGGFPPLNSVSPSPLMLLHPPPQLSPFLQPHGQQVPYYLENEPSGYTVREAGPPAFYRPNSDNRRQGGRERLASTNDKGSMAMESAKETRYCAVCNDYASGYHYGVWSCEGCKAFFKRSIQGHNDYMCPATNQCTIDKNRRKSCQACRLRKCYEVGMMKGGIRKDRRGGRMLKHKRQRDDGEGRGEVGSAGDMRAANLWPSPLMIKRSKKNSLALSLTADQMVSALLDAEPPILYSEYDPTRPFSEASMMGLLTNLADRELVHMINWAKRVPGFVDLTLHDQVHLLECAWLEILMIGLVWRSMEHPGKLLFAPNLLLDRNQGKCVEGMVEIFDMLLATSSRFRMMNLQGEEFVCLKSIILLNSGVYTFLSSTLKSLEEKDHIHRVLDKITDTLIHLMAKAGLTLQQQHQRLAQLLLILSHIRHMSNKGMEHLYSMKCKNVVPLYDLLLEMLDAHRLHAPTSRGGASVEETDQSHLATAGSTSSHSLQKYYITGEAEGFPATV
# In short: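 VM7Luc4E2, endog. ER-alpha + 4×ERE-luc; charcoal-stripped FBS, phenol red-free, 5 d; 24hr plating; +10.0nM ICI-182,780 (final); cpds 15 conc, 22hr, 37C/5% CO2; ONE-Glo luminescence.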
# [7] = qHTS assay to identify small molecule agonists or antagonists of the thyroid stimulating hormone receptor (TSHR) signaling pathway - wild type cell line counter screen (AID 1259384)
# In short: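 Counter screen in untransfected Hek293: compounds (15-point titration, triplicate) plus phosphodiesterase inhibitor Ro20-1724 added after 18 h plating; 30 min RT. Intracellular cAMP via competitive d2/cryptate immunoassay, 1 h incubation.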
# [8] = molecular target: Thyrotropin receptor (Homo sapiens) (UniProt P16473); assay: qHTS assay to identify small molecule antagonists of the thyroid stimulating hormone receptor (TSHR) signaling pathway (AID 1259385); note: nearly all actives have a fitted effect of over 20% in size
# Chain of Thyrotropin receptor (Homo sapiens) (P16473 whole entry, looked up): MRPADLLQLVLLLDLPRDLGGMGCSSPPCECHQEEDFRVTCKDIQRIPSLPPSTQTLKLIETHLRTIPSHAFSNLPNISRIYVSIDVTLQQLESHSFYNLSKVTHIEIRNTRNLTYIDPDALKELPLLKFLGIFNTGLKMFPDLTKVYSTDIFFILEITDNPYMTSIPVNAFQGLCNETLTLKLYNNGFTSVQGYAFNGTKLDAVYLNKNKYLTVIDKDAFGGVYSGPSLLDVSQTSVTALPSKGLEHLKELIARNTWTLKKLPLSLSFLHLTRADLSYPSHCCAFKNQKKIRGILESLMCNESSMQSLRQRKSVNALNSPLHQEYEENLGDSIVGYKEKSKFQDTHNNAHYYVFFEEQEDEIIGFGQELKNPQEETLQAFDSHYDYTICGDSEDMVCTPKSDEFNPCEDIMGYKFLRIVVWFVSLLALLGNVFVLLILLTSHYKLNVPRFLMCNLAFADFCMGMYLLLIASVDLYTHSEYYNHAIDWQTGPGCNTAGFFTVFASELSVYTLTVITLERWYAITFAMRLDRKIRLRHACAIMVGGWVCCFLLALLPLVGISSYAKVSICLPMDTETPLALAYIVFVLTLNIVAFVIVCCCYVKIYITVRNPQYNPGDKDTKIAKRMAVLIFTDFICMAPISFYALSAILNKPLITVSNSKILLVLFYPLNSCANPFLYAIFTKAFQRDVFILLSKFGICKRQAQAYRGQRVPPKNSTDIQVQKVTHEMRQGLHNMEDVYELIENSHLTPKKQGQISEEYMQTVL
# In short: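 Antagonist mode: compound-treated TSHR-expressing HEK293 cells were stimulated with 1.5 ng/mL TSH (final) in presence of Ro20-1724 for 30 min at RT. HTRF cAMP detection after 1 h; each compound tested at 15 concentrations, triplicate.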
# [9] = qHTS assay to identify small molecule agonists of the estrogen receptor alpha (ER-alpha) signaling pathway in the presence of an antagonist - cell viability counter screen (AID 1259386; active = well fitted curve in the direction sought with a large enough effect in the repeat runs; an effect the other way counts as inactive or inconclusive;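 note: series mostly up to about 92 µM; cells exposed to compounds for 22 h at 37 °C before the viability read; nearly all actives have a fitted effect of over 30% in size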)
# In short: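 VM7Luc4E2, stripped-serum pre-culture 5 d; 24hr plating; +ICI-182,780 10.0nM final; cpds 15 conc, 22hr, 37C/5% CO2; CellTiter-Fluor added at 21hr, fluorescence 1hr later.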
# [10] = molecular target: Progesterone receptor (Homo sapiens) (UniProt P06401); assay: qHTS assay to identify small molecule agonists of the progesterone receptor (PR) signaling pathway (AID 1346784); note: nearly all actives have a fitted effect of over 30% in size; note: potency is the fitted concentration of half-maximal effect
# Chain of Progesterone receptor (Homo sapiens) (P06401 whole entry, looked up): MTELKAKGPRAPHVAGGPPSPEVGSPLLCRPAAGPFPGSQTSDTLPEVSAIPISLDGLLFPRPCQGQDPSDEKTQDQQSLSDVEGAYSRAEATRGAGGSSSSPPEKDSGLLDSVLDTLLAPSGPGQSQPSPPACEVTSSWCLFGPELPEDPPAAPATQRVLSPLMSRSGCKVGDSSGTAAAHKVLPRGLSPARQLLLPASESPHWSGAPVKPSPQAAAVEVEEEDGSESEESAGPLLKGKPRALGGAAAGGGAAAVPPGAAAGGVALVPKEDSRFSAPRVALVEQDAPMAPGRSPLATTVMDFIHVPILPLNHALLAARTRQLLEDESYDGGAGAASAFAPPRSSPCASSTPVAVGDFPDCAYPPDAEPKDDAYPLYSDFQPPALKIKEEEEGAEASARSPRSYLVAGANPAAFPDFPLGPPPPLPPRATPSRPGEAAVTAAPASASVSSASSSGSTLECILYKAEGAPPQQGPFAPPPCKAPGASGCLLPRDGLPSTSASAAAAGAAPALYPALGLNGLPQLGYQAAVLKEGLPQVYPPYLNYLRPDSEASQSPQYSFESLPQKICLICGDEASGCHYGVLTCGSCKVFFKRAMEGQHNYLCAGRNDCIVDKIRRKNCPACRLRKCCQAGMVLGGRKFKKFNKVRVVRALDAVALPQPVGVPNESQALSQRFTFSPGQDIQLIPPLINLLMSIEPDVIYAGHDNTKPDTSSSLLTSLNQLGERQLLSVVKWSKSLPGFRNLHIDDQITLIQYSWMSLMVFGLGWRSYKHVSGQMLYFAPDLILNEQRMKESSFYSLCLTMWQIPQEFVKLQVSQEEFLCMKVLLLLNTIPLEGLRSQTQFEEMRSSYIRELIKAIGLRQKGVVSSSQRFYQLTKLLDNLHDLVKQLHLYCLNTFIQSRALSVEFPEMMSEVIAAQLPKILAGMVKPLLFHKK
# In short: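 PR-UAS-bla HEK 293T cells (beta-lactamase reporter under UAS) in 2% charcoal-stripped FBS, dosed with 23 nL compound after 6 hr, incubated 16hr at 37C. LiveBLAzer B/G FRET substrate added, fluorescence read after 2 hours.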
# [11] = qHTS assay to identify small molecule antagonists of the progesterone receptor (PR) signaling pathway - cell viability counter screen (AID 1346798; active = well fitted curve in the direction sought with a large enough effect in the repeat runs; an effect the other way counts as inactive or inconclusive; note: series mostly up to about 92 µM; nearly all actives have a fitted effect of over 50% in size)
# In short: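 PR-UAS-bla HEK293T cells, 3,000/well in 2% charcoal-stripped FBS medium, dosed with compounds plus R5020 agonist and incubated 16 h at 37C. Viability then measured in the same wells by CellTiter-Glo luminescence after 30 min at RT.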
# [12] = qHTS assay to identify small molecule agonists of the progesterone receptor (PR) signaling pathway - cell viability counter screen (AID 1346799); note: nearly all actives have a fitted effect of over 45% in size
# In short: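 Counter screen in the PR-UAS-bla HEK293T wells (2% charcoal-stripped FBS, 16 h compound exposure at 37 C) after the bla read. CellTiter-Glo added, 30 min at room temperature, luminescence read as cell viability.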
# [13] = qHTS assay to identify small molecule antagonists of the TGF-beta/Smad signaling pathway - cell viability counter screen (AID 1346824; active = well fitted curve in the direction sought with a large enough effect in the repeat runs; an effect the other way counts as inactive or inconclusive; note: nearly all actives have a fitted effect of over 50% in size)
# In short: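 Cytotoxicity counter-screen run in the same wells as the beta-lactamase Smad reporter read: CellTiter-Glo luminescence after 30 min at room temperature. HEK 293T SBE-bla cells had 5 hr compound exposure at 37 C with TGF-beta1 (0.25 ng/mL stock).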
# [14] = qHTS assay to identify small molecule agonists of the TGF-beta/Smad signaling pathway - cell viability counter screen (AID 1346829; active = well fitted curve in the direction sought with a large enough effect in the repeat runs; an effect the other way counts as inactive or inconclusive; note: top concentration of the series differs between compounds; nearly all actives have a fitted effect of over 45% in size)
# In short: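 Luminescence from CellTiter-Glo, read after a 30 min room-temperature incubation, gives cell viability of SBE-bla HEK 293T cells treated 5 hr with compounds at 37 C.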
# [15] = qHTS assay to identify small molecule agonists of the TGF-beta/Smad signaling pathway (AID 1346859; active = well fitted activation curve with a large enough effect in the signal ratio in the repeat runs, not every such curve was filed as active; the % refers to the signal ratio; note: series mostly up to about 77 µM)
# In short: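 SBE-bla HEK293T cells plated overnight, then compound exposure for 5 h at 37 C. Beta-lactamase reporter read with LiveBLAzer B/G FRET substrate after 2 h at room temperature, fluorescence at 405 nm excitation, 460/530 nm emission.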
# [16] = molecular target: Thyrotropin-releasing hormone receptor (Homo sapiens) (UniProt P34981); assay: qHTS assay to identify small molecule antagonists of the thyrotropin-releasing hormone receptor (TRHR) signaling pathway (AID 1346877; active = well fitted inhibition curve with a large enough effect in the repeat runs, not every such curve was filed as active; note: series mostly up to about 51 µM)
# Chain of Thyrotropin-releasing hormone receptor (Homo sapiens) (P34981 whole entry, looked up): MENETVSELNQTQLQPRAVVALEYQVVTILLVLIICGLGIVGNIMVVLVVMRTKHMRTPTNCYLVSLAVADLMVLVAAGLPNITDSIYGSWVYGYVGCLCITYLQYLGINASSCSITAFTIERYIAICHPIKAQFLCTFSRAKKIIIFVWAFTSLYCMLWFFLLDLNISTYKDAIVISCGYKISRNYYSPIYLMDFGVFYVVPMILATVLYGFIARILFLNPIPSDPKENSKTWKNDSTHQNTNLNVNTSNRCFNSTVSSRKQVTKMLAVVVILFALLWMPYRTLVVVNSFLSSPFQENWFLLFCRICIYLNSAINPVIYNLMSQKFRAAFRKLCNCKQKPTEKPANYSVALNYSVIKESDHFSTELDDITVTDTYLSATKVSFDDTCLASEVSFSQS
# In short: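 Intracellular calcium fluorescence, read kinetically every second over 3 min, reports TRH-evoked signalling in HEK293 cells carrying TRHR. Test compounds were added 5 min ahead of a 1 nM TRH challenge.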
# [17] = molecular target: Estrogen receptor beta (Homo sapiens) (UniProt Q92731); assay: qHTS assay to identify small molecule antagonists of the estrogen receptor beta (ER-beta) signaling pathway (AID 1259378; active = well fitted inhibition curve with a large enough effect in the signal ratio in the repeat runs, not every such curve was filed as active; the % refers to the signal ratio)
# Chain of Estrogen receptor beta (Homo sapiens) (Q92731 whole entry, looked up): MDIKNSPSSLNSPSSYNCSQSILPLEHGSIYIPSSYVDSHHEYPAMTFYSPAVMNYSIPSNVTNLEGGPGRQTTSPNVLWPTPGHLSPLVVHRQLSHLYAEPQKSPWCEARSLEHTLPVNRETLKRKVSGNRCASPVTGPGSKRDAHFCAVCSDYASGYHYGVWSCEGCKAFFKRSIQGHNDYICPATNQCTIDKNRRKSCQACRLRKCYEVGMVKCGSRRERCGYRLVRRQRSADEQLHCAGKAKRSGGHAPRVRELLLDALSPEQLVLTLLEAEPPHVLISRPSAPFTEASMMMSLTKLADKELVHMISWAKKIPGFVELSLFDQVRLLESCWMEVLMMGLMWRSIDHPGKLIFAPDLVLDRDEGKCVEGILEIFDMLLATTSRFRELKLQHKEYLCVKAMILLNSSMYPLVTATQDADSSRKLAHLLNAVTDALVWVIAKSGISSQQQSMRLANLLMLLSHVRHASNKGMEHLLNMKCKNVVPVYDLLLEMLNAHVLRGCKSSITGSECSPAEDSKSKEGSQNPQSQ
# In short: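 Antagonist mode: compounds added to beta-lactamase reporter HEK293T ER-beta-UAS cells stimulated with E2 (1nM final), 16 hr at 37C. LiveBLAzer B/G FRET substrate, 2 hours room temperature, fluorescence read-out.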
# [18] = molecular target: Progesterone receptor (Homo sapiens) (UniProt P06401); assay: qHTS assay to identify small molecule antagonists of the progesterone receptor (PR) signaling pathway (AID 1346795; active = well fitted inhibition curve with a large enough effect in the signal ratio in the repeat runs, not every such curve was filed as active; the % refers to the signal ratio; note: potency is the fitted concentration of half-maximal effect)
# In short: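 PR-UAS-bla HEK293T cells with beta-lactamase reporter under UAS control, in 2% charcoal-stripped FBS, treated with compounds plus 1 nM promegestone (R5020, final) for 16 hr at 37C. Read-out: FRET beta-lactamase substrate fluorescence after 2 hr at room temperature.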
# [19] = molecular target: Estrogen receptor beta (Homo sapiens) (UniProt Q92731); assay: qHTS assay to identify small molecule agonists of the estrogen receptor beta (ER-beta) signaling pathway (AID 1259377; active = well fitted activation curve with a large enough effect in the signal ratio in the repeat runs, not every such curve was filed as active; the % refers to the signal ratio)
# In short: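 ER-beta-UAS-bla HEK293T cells in medium with 2% charcoal-stripped FBS were exposed to compounds for 16 h at 37C. Beta-lactamase reporter activity was read as fluorescence after 2 h with LiveBLAzer B/G FRET substrate at room temperature.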
# [20] = molecular target: Androgen receptor (Homo sapiens) (UniProt P10275); assay: qHTS assay to identify small molecule agonists of the androgen receptor (AR) signaling pathway in the presence of an antagonist (AID 1259381); note: nearly all actives have a fitted effect of over 15% in size
# Chain of Androgen receptor (Homo sapiens) (P10275 whole entry, looked up): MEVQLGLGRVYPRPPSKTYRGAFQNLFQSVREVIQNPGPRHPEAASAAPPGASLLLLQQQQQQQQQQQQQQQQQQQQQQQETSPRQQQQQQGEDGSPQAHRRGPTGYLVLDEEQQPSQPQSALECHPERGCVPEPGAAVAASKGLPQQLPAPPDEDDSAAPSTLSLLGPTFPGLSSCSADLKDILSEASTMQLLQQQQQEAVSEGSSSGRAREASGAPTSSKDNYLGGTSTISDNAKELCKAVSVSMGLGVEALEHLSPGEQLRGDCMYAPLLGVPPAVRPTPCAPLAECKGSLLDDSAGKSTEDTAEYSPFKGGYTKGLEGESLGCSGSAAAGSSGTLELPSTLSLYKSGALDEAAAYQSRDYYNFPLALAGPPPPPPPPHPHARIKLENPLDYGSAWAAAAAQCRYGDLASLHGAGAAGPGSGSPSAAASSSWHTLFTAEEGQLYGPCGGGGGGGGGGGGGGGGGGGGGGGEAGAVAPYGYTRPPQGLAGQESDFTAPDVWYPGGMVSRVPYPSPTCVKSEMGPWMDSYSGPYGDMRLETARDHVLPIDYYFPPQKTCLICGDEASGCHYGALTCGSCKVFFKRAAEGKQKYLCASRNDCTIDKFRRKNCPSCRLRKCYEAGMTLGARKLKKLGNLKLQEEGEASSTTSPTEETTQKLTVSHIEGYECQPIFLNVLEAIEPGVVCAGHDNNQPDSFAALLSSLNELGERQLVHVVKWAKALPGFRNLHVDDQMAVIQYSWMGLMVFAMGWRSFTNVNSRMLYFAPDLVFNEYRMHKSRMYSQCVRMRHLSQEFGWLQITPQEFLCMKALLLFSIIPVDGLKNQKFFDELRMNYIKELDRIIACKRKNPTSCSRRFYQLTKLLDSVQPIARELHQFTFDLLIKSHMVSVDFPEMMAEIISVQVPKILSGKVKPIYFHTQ
# In short: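 MDA-kb2 cells, 3,000/well, rested 5hr at 37C/0% CO2 → nilutamide 3.0uM final or buffer → compounds, 15 conc. → 16hr at 37C → ONE-Glo, 30min RT → luminescence.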
Structure (SMILES),Potency [1],Potency [2],Potency [3],Potency [4],outcome [5],Potency [6],outcome [7],Potency [8],Potency [9],Potency [10],Potency [11],Potency [12],outcome [13],outcome [14],outcome [15],outcome [16],Potency [17],Potency [18],outcome [19],Potency [20]
CC(C)S,inactive,inactive,inactive,inactive,inactive,inactive,inactive,inactive,inactive,inactive,inactive,inactive,inactive,inactive,inactive,inactive,,,,
OCCN1CCN(CCO)CC1,inactive,inactive,,inactive,inactive,,inactive,inactive,inactive,inactive,inactive,inactive,,,inactive,inactive,inactive,inactive,,
CCC/C=C/CO,inactive,inactive,inactive,inactive,,inactive,inactive,inactive,inactive,inactive,inactive,,inactive,inactive,inactive,,inactive,inactive,,
CCC(=O)O[C@]1(C(=O)SCF)[C@H](C)C[C@H]2[C@@H]3C[C@H](F)C4=CC(=O)C=C[C@]4(C)[C@@]3(F)[C@@H](O)C[C@@]21C,inactive,inactive,inactive,inactive,inactive,inactive,inactive,,inactive,,inactive,inactive,inactive,inactive,inactive,inactive,,,,
NS(=O)(=O)c1cc(-c2nn[nH]n2)c(NCc2cccs2)cc1Cl,inactive,inactive,,inactive,inactive,inactive,inactive,inactive,inactive,inactive,inactive,inactive,inactive,inactive,inactive,inactive,,inactive,inactive,
CCN(CCCc1ccccc1)CCCc1ccccc1,inactive,inactive,,11.9 µM (active),,inactive,inactive,,inactive,,,,inactive,inactive,,inactive,,inactive,inactive,
CC(C)(C)c1ccc(OC(=O)c2ccccc2O)cc1,inactive,inactive,inactive,,inactive,,inactive,,inactive,inactive,inactive,inactive,inactive,,inactive,,inactive,inactive,,
CC(C)(C)c1cccc(O)c1,inactive,inactive,inactive,inactive,inactive,inactive,inactive,inactive,inactive,inactive,inactive,inactive,inactive,,inactive,inactive,,inactive,,inactive
C=CCCCCCCCCO,inactive,inactive,,inactive,inactive,inactive,inactive,inactive,inactive,inactive,inactive,inactive,inactive,inactive,inactive,inactive,,,inactive,
COc1ccccc1OCC(O)COC(N)=O (centres undefined),inactive,inactive,inactive,inactive,inactive,inactive,inactive,inactive,inactive,inactive,inactive,inactive,inactive,inactive,inactive,inactive,,,,
NCCCN1CCN(CCCN)CC1,inactive,inactive,inactive,inactive,inactive,inactive,inactive,inactive,inactive,inactive,,inactive,inactive,inactive,inactive,inactive,,,,inactive
CCCc1c2oc(C(=O)O)cc(=O)c2cc2c(=O)cc(C(=O)O)n(CC)c12,inactive,inactive,inactive,inactive,inactive,inactive,inactive,inactive,inactive,inactive,inactive,inactive,inactive,inactive,inactive,,,inactive,,
CC(C)OC(C)C,inactive,inactive,inactive,inactive,inactive,inactive,inactive,inactive,inactive,inactive,inactive,inactive,inactive,inactive,inactive,,,inactive,,
CCCOc1ccc2c(c1)CC[C@@H]1[C@@H]2CC[C@]2(C)C(OC)CC[C@@H]12 (some centres undefined),inactive,inactive,inactive,inactive,inactive,inactive,inactive,inactive,inactive,,inactive,,inactive,inactive,inactive,inactive,inactive,15 µM (active),,inactive
CCCCCCC,inactive,inactive,inactive,inactive,inactive,inactive,inactive,inactive,inactive,inactive,,,inactive,inactive,inactive,inactive,,,,
C[C@]12CCC(=O)C=C1CC[C@@H]1[C@@H]2CC[C@@]2(C)[C@H]1CC[C@]2(O)C(=O)CO,inactive,inactive,inactive,inactive,inactive,inactive,inactive,inactive,inactive,8.41 µM (active),inactive,,inactive,inactive,inactive,inactive,,,,
C[C@@H](N)C(=O)O,inactive,21.1 µM (active),inactive,inactive,inactive,,inactive,inactive,inactive,inactive,inactive,inactive,inactive,inactive,inactive,,,inactive,,inactive

# From PubChem BioAssay (Tox21)
